Rows were chosen to be rich in hits. Some 7.1% of all compounds tested hit in one or more screens of this group.
p53 reactivation: restores transcriptional activity of mutant p53 | 0.063% of 320,000 active | Potency, µM (series often up to 92.2 µM), inactives show top-dose activity change, positive = activation, usual class: activators | H1299 p53-A138V BP100-luciferase reporter, luminescence, 24 h; also: % of control where 0% means no effect; nearly all actives have a fitted effect of over 45% in size
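H1299 (p53-null), stable ts p53-A138V + BP100-Luc; 1000 cells/well, Opti-MEM/10% FBS; cpd 4 pt, 1:5; 24 h, 37 deg C, 5% CO2; detection reagent 10 min RT; luminescence.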
ELG1 genotox: inducers of genotoxicity in HEK293T ELG1-luciferase cells; HEK293T ELG1-luciferase reporter, luminescence, 16 h; Potency, µM (series often up to 46 µM), without a hit: top-dose activity change, positive = activation, most hits filed as activators; 1.3% of 330,000 active; AID 504466; also: % of control where 0% means no effect; nearly all actives have a fitted effect of over 60% in size
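ELG1-luciferase HEK293T cells, 2,000/well; compound pinned in; 16 hr, 37 °C, 5% CO2; ONE-Glo, 30 min RT; luminescence on CCD imager.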
A-T KAP1 phos: potential ataxia-telangiectasia treatment. F2112 A-T fibroblasts, KAP-1 phosphorylation AlphaLISA; neocarzinostatin DNA damage 30 min before lysis. Potency, µM (series often up to 57.5 µM), inactives show at the highest dose activation, actives largely listed as activators. 0.19% of 320,000 active. AID 485349; also: % of control where 0% means no effect; nearly all actives have a fitted effect of over 45% in size
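hTERT-immortalized A-T patient fibroblasts (F2112), 500 cells/well in OPTI-MEM, 1% FBS, got compounds for 60 min, then NCS for 30 min at 37C. Lysates were then assayed for phospho-KAP-1 by AlphaLISA (anti-pKAP1 donor, anti-KAP1 acceptor beads), 6 hr at 25C.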
ELG1 repair inh: blocks ELG1-dependent DNA repair in HEK293T cells; Potency, µM (highest dose often 46.1 µM), for the others: top-dose activity change, negative = inhibition, hits mostly inhibitors; 2.3% of 330,000 active; HEK293T ELG1-luciferase reporter, luminescence, 16 h; DNA damage induced by 5-fluorouridine; also: % is scaled to controls: 0 for no effect and ±100 for the full control effect; nearly all actives have a fitted effect of over 55% in size
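Luminescence from the luciferase reporter, measured 30 min after ONE-Glo reagent at room temperature, was the read-out. Beforehand, 2,000 cells per well were exposed for 16 hr at 37 °C to 5-fluorouridine together with compound or vehicle.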
MCF10A rereplic: induces DNA re-replication in MCF 10a normal breast cells | MCF 10A DNA re-replication, Hoechst nuclear intensity, 48 h | Potency, µM (top dose mostly 46.1 µM), inactives show at the highest dose activity, positive = re-replication, actives largely listed as activators | 2.9% of 350,000 active | AID 624296; also: % of control where 0% means no effect; nearly all actives have a fitted effect of over 50% in size
SW480 rerep: inducers of DNA re-replication in SW480 colon cancer cells | SW480 DNA re-replication, Hoechst DNA content imaging, 48 h | Potency, µM (titrated, usually from 46.1 µM), for inactives: top-dose re-replication activation, hits mostly activators | 1.8% of 340,000 active | AID 624297; also: % of control where 0% means no effect; nearly all actives have a fitted effect of over 55% in size
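Compounds, transferred as 23 nL by pin tool, were incubated with cells for 48 hr; DNA content per nucleus was then quantified by Hoechst staining and fluorescence plate imaging.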
ELG1 FLuc counter: luciferase inhibition in cell-free luciferin readout for ELG1 hits | shares compounds with ELG1 repair inh | cell-free firefly luciferase luminescence counter-screen, ViewLux | Potency, µM (series often up to 46.1 µM), inactives show at the top dose activity change, negative = inhibition, usual class: inhibitors | 3% of 350 active; also: % is scaled to controls: 0 for no effect and ±100 for the full control effect
ELG1 Luc conf: human ELG1 repair inhibition, luciferase-tagged ELG1 confirmation | shares compounds with ELG1 repair inh | HEK293T ELG1-luciferase levels, luminescence; cells co-treated with 5-fluorouridine | Potency, µM (titrated, usually from 46.1 µM), without a hit: at the top dose activity change, negative = inhibition, actives largely listed as inhibitors | 68% of 670 active; also: % is scaled to controls: 0 for no effect and ±100 for the full control effect; nearly all actives have a fitted effect of over 55% in size
ELG1-Luc MMS: confirmation of human ELG1 repair inhibitors, MMS stimulated | shares compounds with ELG1 repair inh | HEK293T luciferase-tagged ELG1 level, MMS stimulated | Potency, µM (titrated, usually from 46.1 µM), inactives show at the highest dose activity change, negative = inhibition, most hits filed as inhibitors | 53% of 670 active; also: % is scaled to controls: 0 for no effect and ±100 for the full control effect; nearly all actives have a fitted effect of over 60% in size
ELG1 5-FU: confirmation of ELG1 repair inhibitors: viability with 5FU; Potency, µM (titrated, usually from 46.1 µM), without a hit: at the highest dose activity change, negative = viability loss, hits mostly cytotoxic; shares compounds with ELG1 repair inh; AID 624250; 670 tested, under 10 active; cell viability with 5-FU, ELG1-dependent repair;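 also: ELG1-luc HEK293T cells cotreated with 5-fluorouridine at 10 µM final; viability measured 16 h after compound addition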
ELG1 MMS cell: confirmation of ELG1 repair inhibitors: viability with MMS; shares compounds with ELG1 repair inh; Cell viability with MMS, ELG1-dependent DNA repair; Potency, µM (highest dose often 46.1 µM), for the others: at the highest dose activity change, negative = viability loss, most hits filed as cytotoxic; 33% of 670 active; AID 624251;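 also: ELG1-luc HEK293T cells co-treated with 10 µM MMS; viability read 16 h after compound addition; % is scaled to controls: 0 for no effect and ±100 for the full control effect; nearly all actives have a fitted effect of over 60% in size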
Cell viab unstim: affects unstimulated cell viability, ELG1 hit counter-screen; shares compounds with ELG1 repair inh; cell viability counter-screen, unstimulated, luminescence; Potency, µM (top dose mostly 45.9 µM), inactives show top-dose activity change, negative = loss of viability, usual class: cytotoxic; 8% of 900 active;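 also: compound exposure lasted 16 hours before reading; % is scaled to controls: 0 for no effect and ±100 for the full control effect; nearly all actives have a fitted effect of over 55% in size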
FLuc enzyme: inhibits purified firefly luciferase, counter-screen for ELG1 hits; shares compounds with ELG1 repair inh; purified firefly luciferase, luminescence counter-screen; Potency, µM (series often up to 57.5 µM), inactives show top-dose activity, negative = inhibition, hits mostly inhibitors; 10% of 350 active; also: % is scaled to controls: 0 for no effect and ±100 for the full control effect
* hit, by the source's call; ? = inconclusive; . = not tested or not shown. Calls follow the shape of the dose curve; as a rule, active = well fitted curve in the direction sought with a large enough effect; inconclusive = small, poorly fitted or top-dose-only effect, or another doubt; inactive = no such curve, though single readings can be large; an effect the other way counts as inactive or inconclusive. Potency is read from the fitted curve at half-maximal effect.

SMILES	p53 reactivation	ELG1 genotox	A-T KAP1 phos	ELG1 repair inh	MCF10A rereplic	SW480 rerep	ELG1 FLuc counter	ELG1 Luc conf	ELG1-Luc MMS	ELG1 5-FU	ELG1 MMS cell	Cell viab unstim	FLuc enzyme
O=C(O)CCC(=O)Nc1ccc(-c2csc(Nc3cccc4ccccc34)n2)cc1	-3%	-1%	-3%	3%	-8%	-6%	.	.	.	.	.	.	.
O=C(Cc1ccc(OCCCc2ccccc2)cc1)NO	.	.	.	.	.	.	.	.	.	.	.	-1%	.
CCn1c(=O)n(CC)c2cc(S(=O)(=O)N3CCC(c4ccccc4)CC3)ccc21	7%	-2%	11%	?	-5%	-2%	-12%	.	.	.	.	?	-3%
CCC1(CC)C(=O)NC(=O)NC1=S	.	.	.	.	-2%	-9%	.	.	.	.	.	.	.
Cn1ncc(Br)c1C(=O)N/N=C/c1cccc(OC2CSC2)c1	-14%	2%	7%	4.1µM*	-51%	-30%	.	-7%	6%	-6%	?	-11%	.
Cc1ccc(S(=O)(=O)N2CCCCC2)cc1NC(=O)CNc1ccc(C(F)(F)F)cc1	-5%	16%	-13%	3.7µM*	4%	38%	.	?	31µM*	-3%	28µM*	?	.
O=S(=O)(N1CCOCC1)N1CCOCC1	-4%	2%	1%	-1%	-2%	-3%	.	.	.	.	.	.	.
CC(C)CN(C(=O)CSc1n[nH]c(-c2cccs2)n1)C1CCS(=O)(=O)C1 (stereo not given)	?	1%	17%	18%	13%	3%	.	.	.	.	.	.	.
CC(=O)c1cn(CC(=O)Nc2ccc(C)c(C)c2)c2ccccc12	-6%	-5%	-3%	2.1µM*	-1%	?	.	-10%	?	-4%	?	-4%	.
CN(C)c1ccc(/C=C/c2ccnc3ccc(F)cc23)cc1	.	.	.	.	.	.	-8%	.	.	.	.	-14%	0.18µM*

Assay outcomes as filed in PubChem BioAssay.
